Screening results: PubChem BioAssay, several laboratories
Smad3 inh: Smad3/FoxH1 peptide binding inhibitors, primary screen, biochemical, TR-FRET | Mothers against decapentaplegic homolog 3 (Homo sapiens), P84022 | TR-FRET Smad3/Dy647-FoxH1 peptide binding, europium anti-His | 88,000 tested, 0.29% active | AID 630, 2007 | inhibition, % at 25 µM;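 active = compounds that reduce the energy-transfer binding signal between the protein and its labelled peptide by more than half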;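 note: 0% = Smad3 plus labelled peptide maximal FRET and 100% = peptide-only background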
ERa SRC1 inh: ERα–SRC-1 coactivator interaction inhibitors, primary screen, biochemical, TR-FRET, ERα LBD, estradiol-bound; Estrogen receptor (Homo sapiens), P03372; TR-FRET ER-alpha LBD / SRC-1 peptide; inhibition, % at 25.6 µM; 86,000 tested, 1.7% active; in the data active = inhibition above about 50%;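 note: 0% = receptor plus peptide control and 100% = peptide only without receptor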
Target sequence (P03372 whole entry, looked up, the tested form may be a part): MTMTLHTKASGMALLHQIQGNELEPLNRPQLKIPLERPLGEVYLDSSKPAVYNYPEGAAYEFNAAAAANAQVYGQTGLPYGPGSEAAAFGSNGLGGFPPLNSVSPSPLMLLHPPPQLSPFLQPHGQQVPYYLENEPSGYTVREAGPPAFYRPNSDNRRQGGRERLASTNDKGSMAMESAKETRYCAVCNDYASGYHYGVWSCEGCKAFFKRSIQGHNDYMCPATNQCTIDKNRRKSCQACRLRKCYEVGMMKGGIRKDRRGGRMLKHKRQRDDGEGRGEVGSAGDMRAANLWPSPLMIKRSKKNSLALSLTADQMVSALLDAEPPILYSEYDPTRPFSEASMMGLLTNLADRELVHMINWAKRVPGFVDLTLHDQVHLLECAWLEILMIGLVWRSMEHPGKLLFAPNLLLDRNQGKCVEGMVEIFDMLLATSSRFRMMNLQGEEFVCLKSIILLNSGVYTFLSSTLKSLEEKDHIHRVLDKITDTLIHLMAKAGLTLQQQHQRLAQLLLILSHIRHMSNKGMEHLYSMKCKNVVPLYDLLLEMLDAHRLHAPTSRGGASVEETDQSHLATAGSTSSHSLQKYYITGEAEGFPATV
Calb biofilm kill: clotrimazole potentiators killing Candida biofilms, primary screen, with clotrimazole, Alamar Blue. C. albicans biofilm + clotrimazole. inhibition, % at 6 µM. 85,000 tested, 0.14% active;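 active = inhibition above 20%; inactive = inhibition below 20%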;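 note: preformed 24 hr biofilms exposed to compound for 48 hr; 0% = biofilm without compound and 100% = blank killed by clotrimazole plus chlorhexidine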
ERb SRC1 inh: inhibitors of ERβ-SRC1 coactivator interaction, primary screen, biochemical, TR-FRET, ERβ LBD, SRC-1 peptide | 86,000 tested, 1.3% active | inhibition, % at 25.6 µM | AID 633, 2007 | TR-FRET ER-beta LBD / SRC1-Cy5 peptide binding; receptor agonist-loaded with 1 µM estradiol | Estrogen receptor beta (Homo sapiens), Q92731;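 active = compounds whose percent inhibition of the receptor-coactivator binding signal exceeds about 50% in the single-dose screen, limit read from the data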;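 note: 0% = receptor plus peptide wells without compound and 100% = peptide-only wells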
ERa SRC1 pot: enhancers of ERα–SRC-1 coactivator binding, primary screen, biochemical, TR-FRET, ERα LBD, low estradiol | TR-FRET ERalpha-LBD/SRC-Cy5 coactivator binding, 2 h; 100 = basal binding, no effect | coactivator binding (% of control), % at 25.6 µM | 86,000 tested, 1.3% active | AID 639, 2007; in the data active = activity above about 200%;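 note: binding measured in presence of low estradiol as agonist stimulus; 0% = peptide alone without receptor and 100% = receptor with peptide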
Numbers without * were called inactive; · = no result shown; [ ] = another dose, or the depositor's remark. This is a sample that favours compounds with a hit; in the whole collection about 3.6% have one here.

SMILES	Smad3 inh	ERa SRC1 inh	Calb biofilm kill	ERb SRC1 inh	ERa SRC1 pot
Cc1cc(C)c(S(=O)(=O)NCCn2c(C)cc3ccccc32)c(C)c1	5	0	8	1	146
COc1ccc(C(=O)OCc2cc3cccc(C)c3[nH]c2=O)cc1	-1	21	5	32	217*[fluorescence artefact?]
CN1CCc2c(sc3c2C(=O)NC(c2ccccn2)N3)C1 (centres undefined)	3	9	5	23	108
Cc1nc2sc(C(c3ccc(F)cc3)N3CCN(C(=O)c4ccco4)CC3)c(O)n2n1 (centres undefined)	-5	-3	2	-7	102
CC(=O)OC1CC(C)(C)N(OC(=O)c2ccccc2)C(C)(C)C1	-12	-5	-3	-3	103
O=C(Nc1ccc(N2CCOCC2)cc1)C1CCCN(S(=O)(=O)c2cccc(C(F)(F)F)c2)C1 (centres undefined)	-5	-4	1	85*[fluorescence artefact?]	104
C/C(C[n+]1ccccc1)=N\N=C(N)N	14	·	·	·	·
CSc1ccc(NC(=O)Nc2cc(C)ccn2)cc1	-1	·	·	·	·
O=C1/C(=N/n2cnnc2)c2ccccc2N1Cc1ccccc1	10	2	0	19	124
O=C(O)c1ccncc1.O=C(O)c1ccncc1.[Cl][Pt]([Cl])([Cl])[Cl]	72*	·	·	·	·
Cc1ccc(-c2nc3ccccc3o2)cc1NC(=O)c1ccc2c(c1)OCO2	10	31	4	1	266*
CCOc1ccc(C(=O)CCN2CCCCC2)cc1	16	-2	2	59*	92
Cc1ccc2nc(-c3ccc(NC(=O)c4ccco4)cc3)[nH]c2c1	-9	59*[fluorescence artefact?]	0	36	176
CCCCN1CCc2c([nH]c3c(C)cccc23)C1=O	3	-9	3	-10	587*[fluorescence artefact?]
O=c1c2c3nc4ccccc4nc3n(/N=C/c3ccco3)c2ncn1CCC1=CCCCC1	12	66*[fluorescence artefact?]	1	40	85
COc1cc2c(C#N)c(N3CCCCC3)nc(N)c2c(N)n1	33	14	4	5	103
COc1cccc(-n2c(SCC(=O)N3CCCC3)nc3c([nH]c4ccccc43)c2=O)c1	-3	40	4	45	285*[fluorescence artefact?]
CCN1C(=O)/C(=C2/Sc3ccc(OC)cc3N2C)SC1=Nc1cccc(O)c1	3	66*	8	64*	152
COc1cccc(C2CC(c3ccc(F)cc3)Nc3nc(N)nn32)c1 (centres undefined)	28	9	4	16	308*
Nn1c(Cc2ccccc2F)nnc1SCn1nnc2ccccc2c1=O	3	-5	12	-6	110
CSC1=N/C(=C\c2ccc(Br)o2)C(=O)S1	8	69*	6	72*	34
CCOC(=O)c1ccc(NC(=O)c2c(O)c3ccccc3n(C)c2=O)cc1	8	63*	10	43	169
COc1cc(OC)cc(C(=O)Nc2ccc(-c3nc4ccccc4o3)cc2)c1	-11	-2	4	6	97
Cc1nc2c(ccc3nc(NC(=O)c4ccc(S(=O)(=O)N(C)C)cc4)sc32)s1	28	19	3	12	241*[fluorescence artefact?]
C=CCOC(=O)C1CC=CCC1C(=O)Oc1ccc(F)cc1F (centres undefined)	2	-4	3	-12	131
SMILES	Smad3 inh	ERa SRC1 inh	Calb biofilm kill	ERb SRC1 inh	ERa SRC1 pot
O=C(O)[C@H]1Cc2c([nH]c3ccccc23)[C@@H](CCCCO)N1	1	·	·	·	·
CCOc1ccc(-c2nnn(CC(=O)c3ccc4c(c3)OCCO4)n2)cc1	1	-11	2	-21	213*
COc1cc2[nH]c(=O)n(CCC(=O)N3CCN(c4cc(Cl)ccc4C)CC3)c(=O)c2cc1OC	-11	88*[fluorescence artefact?]	0	43	40
CC(=O)[C@H](C(=N)C#N)C(=O)Nc1ccccc1	-16	·	·	·	·
O=C1c2ccccc2-c2onc3ccc(Oc4ccccc4)c1c23	11	76*[fluorescence artefact?]	5	41	60
Cc1nn(Cc2ccc(C(=O)Nc3ccc(Br)c4cccnc34)o2)c(C)c1Br	1	7	·	14	180
C[C@]12CCC(=O)C=C1CC[C@H]1[C@H]2C(=O)C[C@]2(C)C(CC(=O)O)=CC[C@@H]12	5	·	·	·	·
COC(=O)c1cc(NC(=O)C2CCCN(S(=O)(=O)c3c(C)n[nH]c3C)C2)cc(C(=O)OC)c1 (centres undefined)	·	·	4	·	·
O=c1[nH]c2c(s1)C(c1ccc(O)cc1)C1C3CCC(C3)C1S2 (centres undefined)	5	70*	9	49	13
O=C(O)c1ccccc1C1=Nc2ccc(O)cc2Oc2cc(O)ccc21	-9	35	8	62*[fluorescence artefact?]	46
COc1ccc(-n2c(SCCC#N)nnc2-c2cc(Cl)ccc2OC)cc1Cl	9	47	4	46	399*[fluorescence artefact?]
Cc1ccc2cc3cc(C(=O)NCc4ccco4)oc3nc2c1	7	53*[fluorescence artefact?]	4	37	140
COc1ccc(-c2nc(-c3ccc(Br)cc3)no2)c(OC)c1	-2	13	0	9	206*[fluorescence artefact?]
CCCCn1c(NC(=O)c2ccccc2)nc2ccccc21	0	-2	8	2	108
COc1ccc(-n2nc3c(c2NC(=O)c2cc4ccccc4oc2=O)CS(=O)(=O)C3)cc1	1	63*	6	66*[fluorescence artefact?]	86
Cc1cc2nc(C)c(Cc3ccccc3)c(=O)n2[nH]1	-11	14	8	8	66
CCCCNS(=O)(=O)c1ccc2nc(SCC(=O)c3ccc(C#N)cc3)[nH]c2c1	2	7	-2	7	279*
O=C(COC(=O)c1cccs1)NCc1ccco1	5	53*[fluorescence artefact?]	6	53*	77
COc1ccc2nc(NC(=S)N(C)C)sc2c1	-3	-7	0	-7	65
COC(=O)c1ccc(-c2ccco2)n1Cc1ccccc1Cl	8	1	1	9	75
COc1ccc(C2NC(=O)NC(O)(C(F)(F)F)C2C(=O)c2ccc(C)cc2)cc1 (centres undefined)	-2	-7	12	2	121
CC(NC(=O)c1ccccc1NC(=O)c1ccco1)c1ccccc1 (centres undefined)	-49	34	7	12	241*[fluorescence artefact?]
Cc1ccc(C)c(NC(=S)NC(NC(=O)Cc2cccc3ccccc23)C(Cl)(Cl)Cl)c1 (centres undefined)	-17	68*[fluorescence artefact?]	1	69*	59
CCOC(=O)N1CCC(n2c(SCC(=O)NCc3ccccc3)nc3ccccc3c2=O)CC1	11	4	2	5	117
CCOC(=O)CSc1nnc(CNc2cccc(Cl)c2)n1C	0	0	6	-4	117
